Experimental data from ChEMBL document CHEMBL3433997, “St. Jude Leishmania screening dataset” (2016).

target: Solute carrier family 2, facilitated glucose transporter member 1 (Homo sapiens) (UniProt P11166); assay: ST_JUDE_LEISH: Cytotoxicity at 2uM final concentration against transgenic Leishmania Mexicana promastigotes LmGLUT1 that are glucose transport deficient and complemented with the human glucose transporter GLUT1. Activity is measured by DNA content using SYBR green in vitro; assay type: functional
Sequence (P11166 whole entry): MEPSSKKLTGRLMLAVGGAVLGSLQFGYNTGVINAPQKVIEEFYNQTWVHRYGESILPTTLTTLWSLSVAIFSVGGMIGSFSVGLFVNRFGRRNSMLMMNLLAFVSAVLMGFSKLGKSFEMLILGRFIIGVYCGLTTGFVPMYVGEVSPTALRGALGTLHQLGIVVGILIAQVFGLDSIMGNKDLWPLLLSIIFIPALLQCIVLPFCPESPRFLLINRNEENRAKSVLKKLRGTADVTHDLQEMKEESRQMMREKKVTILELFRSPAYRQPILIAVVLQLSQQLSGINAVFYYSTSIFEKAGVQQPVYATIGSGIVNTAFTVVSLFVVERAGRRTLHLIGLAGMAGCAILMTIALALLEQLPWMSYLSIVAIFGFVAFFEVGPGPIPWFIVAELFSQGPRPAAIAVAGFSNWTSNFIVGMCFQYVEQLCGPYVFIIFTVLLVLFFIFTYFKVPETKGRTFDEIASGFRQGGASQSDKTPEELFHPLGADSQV

SMILES | inhibition [%]
c1cncc(CCNCc2cccc(-c3ccc(-c4nc5ccccc5[nH]4)s3)c2)c1 | 7.99
CS(=O)(=O)c1ccc(CNCc2ccc(-c3cccc(-c4nc5cc(F)ccc5[nH]4)c3)cc2)cc1 | 3.3
COc1c(C)[nH]c(C)c(-c2ccc(Oc3cccc(C(F)(F)F)c3)cc2)c1=O | 10.2
CCOC(=O)c1c[nH]c2c(ccc3ccccc32)c1=O | -1.23
COc1ccc(Cn2c(Nc3cccc(C(F)(F)F)c3)nc3cc(C(=O)NC(C)C)cnc32)cc1Cl | 10.3
O=C(c1cccc(Br)c1)N1CCN(c2ccc([N+](=O)[O-])c(NC3CC3)c2)CC1 | 4.9
COc1ccc(CCN(C)CCOc2ccc(NC(=O)c3cccc4cc5ccccc5nc34)cc2)cc1OC | 2.4
O=C(/C=C/c1ccc(Cl)c(Cl)c1)NCCCCCCN1CCCN(C(=O)Nc2cc(F)cc(F)c2)CC1 | 0.71
COc1cc(Cc2c(C)nc3nc(N)nc(N)c3c2C)c(Br)c(OC)c1OC | 5.54
COc1ccc2ncc(F)c([C@H](O)CN3CCC(NCc4ccc5c(c4)NC(=O)CO5)CC3)c2c1 | 1.17
COc1cc2nc(N(C)Cc3cccc(I)c3)nc(N)c2cc1OC | 4.75
CCCN(Cc1ccc(C)cc1)Cc1cc(=O)c2cc(Cl)ccc2[nH]1 | 9.14
CC(=O)c1ccccc1C(=O)N1CCOc2ccc(C(O)C(c3ccccc3)c3ccccc3)cc2C1 (stereo not drawn) | 0.04
CC(CO)(CO)NCc1cc2c3ccccc3c(CNC(C)(CO)CO)cc2c2ccccc12 | 5.4
COc1cc2ccccc2c(CON2C(=N)N=C(N)NC2(C)C)c1OC | 2.53
CCCNCc1ccc(-c2ccc(CN(CCOC)C(=O)CCc3ccc(OC)cc3)cc2)nc1 | 0.6
CC(C)CNCc1cccc(-c2cccc(CNCCCN3CCN(C)CC3)c2)c1 | 2.03
CC(=O)Nc1ccc(Nc2cc(C)nc(Nc3ccc(NC(C)=O)cc3)n2)cc1 | 2.12
CCOc1ccc2c(=NN=Cc3ccc(OC)c(OC)c3)cc(C)[nH]c2c1 | 4.95
Oc1cccc(CNCCCN(Cc2ccccc2)c2ccccc2)c1 | 1.74

SMILES | inhibition [%]
CC1(C)N=C(N)N=C(N)N1c1ccc(Cl)c(Cl)c1 | -1.25
CN(C)CCCNc1nccc(N(C)c2ccc(NC(=O)Nc3cc(C(F)(F)F)ccc3F)cc2)n1 | 1.93
COc1ccc2nc3cc(Cl)ccc3c(Nc3ccc(O)c(CNC(C)C)c3)c2c1 | 0.29
c1ccc(-c2ccc3c(Nc4ccc5[nH]ccc5c4)ccnc3c2)nc1 | -1.13
CC(C)CCn1c(Sc2ccc(C#N)c([N+](=O)[O-])c2)nnc1-c1ccc(Cl)cc1 | 10.1
CNc1ccc(CNCc2ccc(-c3ccc(-c4nc5cc(C(F)(F)F)ccc5[nH]4)s3)cc2)cc1 | 2.19
Cc1nnsc1C(=O)Nc1ccc(-c2cccc(-c3nc4cccc(C)c4[nH]3)c2)cc1 | 3.57
O=C(Nc1ccc(Cl)cc1)Nc1ccc(-c2cccc(-c3nc4cc(F)ccc4[nH]3)c2)cc1 | 2.83
COc1cc(CNC[C@@H](O)[C@H](Cc2ccccc2)NC(=O)c2cc(C3CCCC3)cc(N3CCCCS3(=O)=O)c2)cc(OC)c1 | 5.15
CN1CCCN(Cc2cccc(-c3ccc(NC(=O)c4ccc(Cl)cc4)cc3)c2)CC1 | 55.2
COc1ccc2nc3cc(Cl)ccc3c(NCCNCC(O)CO)c2n1 (stereo not drawn) | 7.93
N#Cc1ccc(-c2ccc(C(=O)NCCCCN3CCC(c4ccc5c(c4OCC(N)=O)CCCC5)CC3)nc2)cc1 | 3.35
CN(C)CCNCc1cccc(-c2ccc3c(Nc4cc(O)c(Cl)cc4F)ccnc3c2)c1 | 3.57
CC(=O)COc1c(C2CCN(CCCCNC(=O)c3ccc(-c4ccc(C(F)(F)F)cc4)cc3)CC2)ccc2c1CCCC2 | 0.29
CCN(C(=O)NC)C1c2cc(C#N)ccc2OC(C)(C)C1O (stereo not drawn) | 2.85
Cc1ccc2c(OCCN3CCC(Cc4ccc5c(c4)NC(=O)CO5)CC3)cc(F)cc2n1 | 3.49
O=C(Nc1cccc(Cl)c1Cl)Nc1ccnc2ccccc12 | 7.59
COc1ccc(CNCc2cccc(-c3ccc(-c4nc5cc(C(F)(F)F)ccc5[nH]4)cc3)c2)cc1 | 7.79
CCCc1c(C(=O)Nc2ccc3c(c2)CCN(C2CCC2)CC3)cnn1-c1ccc(Cl)cc1 | 5.65

target: Hexose transporter 1 (Plasmodium falciparum) (UniProt O97467); assay: ST_JUDE_LEISH: Cytotoxicity at 2uM final concentration against transgenic Leishmania Mexicana promastigotes LmPfHT that are glucose transport deficient and complemented with the Plasmodium falciparum hexose transporter. Activity is measured by DNA content using SYBR green in vitro; assay type: functional

SMILES | inhibition [%]
c1cncc(CCNCc2cccc(-c3ccc(-c4nc5ccccc5[nH]4)s3)c2)c1 | 7.19
CS(=O)(=O)c1ccc(CNCc2ccc(-c3cccc(-c4nc5cc(F)ccc5[nH]4)c3)cc2)cc1 | 1.83
COc1c(C)[nH]c(C)c(-c2ccc(Oc3cccc(C(F)(F)F)c3)cc2)c1=O | 10.6
CCOC(=O)c1c[nH]c2c(ccc3ccccc32)c1=O | 6.87
COc1ccc(Cn2c(Nc3cccc(C(F)(F)F)c3)nc3cc(C(=O)NC(C)C)cnc32)cc1Cl | 9.69
O=C(c1cccc(Br)c1)N1CCN(c2ccc([N+](=O)[O-])c(NC3CC3)c2)CC1 | 4.63
COc1ccc(CCN(C)CCOc2ccc(NC(=O)c3cccc4cc5ccccc5nc34)cc2)cc1OC | 1.69
O=C(/C=C/c1ccc(Cl)c(Cl)c1)NCCCCCCN1CCCN(C(=O)Nc2cc(F)cc(F)c2)CC1 | 1.42
COc1cc(Cc2c(C)nc3nc(N)nc(N)c3c2C)c(Br)c(OC)c1OC | 8.22
COc1ccc2ncc(F)c([C@H](O)CN3CCC(NCc4ccc5c(c4)NC(=O)CO5)CC3)c2c1 | 0.49
COc1cc2nc(N(C)Cc3cccc(I)c3)nc(N)c2cc1OC | 7.24
CCCN(Cc1ccc(C)cc1)Cc1cc(=O)c2cc(Cl)ccc2[nH]1 | 10.5
CC(=O)c1ccccc1C(=O)N1CCOc2ccc(C(O)C(c3ccccc3)c3ccccc3)cc2C1 (stereo not drawn) | -1.21
CC(CO)(CO)NCc1cc2c3ccccc3c(CNC(C)(CO)CO)cc2c2ccccc12 | 2.65
COc1cc2ccccc2c(CON2C(=N)N=C(N)NC2(C)C)c1OC | 2.15
CCCNCc1ccc(-c2ccc(CN(CCOC)C(=O)CCc3ccc(OC)cc3)cc2)nc1 | -1.02
CC(C)CNCc1cccc(-c2cccc(CNCCCN3CCN(C)CC3)c2)c1 | 0.17
CC(=O)Nc1ccc(Nc2cc(C)nc(Nc3ccc(NC(C)=O)cc3)n2)cc1 | 5.08
CCOc1ccc2c(=NN=Cc3ccc(OC)c(OC)c3)cc(C)[nH]c2c1 | 3.84
Oc1cccc(CNCCCN(Cc2ccccc2)c2ccccc2)c1 | -0.63

SMILES | inhibition [%]
CC1(C)N=C(N)N=C(N)N1c1ccc(Cl)c(Cl)c1 | 0.49
CN(C)CCCNc1nccc(N(C)c2ccc(NC(=O)Nc3cc(C(F)(F)F)ccc3F)cc2)n1 | -0.78
COc1ccc2nc3cc(Cl)ccc3c(Nc3ccc(O)c(CNC(C)C)c3)c2c1 | 0.43
c1ccc(-c2ccc3c(Nc4ccc5[nH]ccc5c4)ccnc3c2)nc1 | 0.56
CC(C)CCn1c(Sc2ccc(C#N)c([N+](=O)[O-])c2)nnc1-c1ccc(Cl)cc1 | 9.73
CNc1ccc(CNCc2ccc(-c3ccc(-c4nc5cc(C(F)(F)F)ccc5[nH]4)s3)cc2)cc1 | 0.49
Cc1nnsc1C(=O)Nc1ccc(-c2cccc(-c3nc4cccc(C)c4[nH]3)c2)cc1 | 2.94
O=C(Nc1ccc(Cl)cc1)Nc1ccc(-c2cccc(-c3nc4cc(F)ccc4[nH]3)c2)cc1 | 4.68
COc1cc(CNC[C@@H](O)[C@H](Cc2ccccc2)NC(=O)c2cc(C3CCCC3)cc(N3CCCCS3(=O)=O)c2)cc(OC)c1 | 5.6
CN1CCCN(Cc2cccc(-c3ccc(NC(=O)c4ccc(Cl)cc4)cc3)c2)CC1 | 50.2
COc1ccc2nc3cc(Cl)ccc3c(NCCNCC(O)CO)c2n1 (stereo not drawn) | 6.76
N#Cc1ccc(-c2ccc(C(=O)NCCCCN3CCC(c4ccc5c(c4OCC(N)=O)CCCC5)CC3)nc2)cc1 | 0.86
CN(C)CCNCc1cccc(-c2ccc3c(Nc4cc(O)c(Cl)cc4F)ccnc3c2)c1 | 5.09
CC(=O)COc1c(C2CCN(CCCCNC(=O)c3ccc(-c4ccc(C(F)(F)F)cc4)cc3)CC2)ccc2c1CCCC2 | 5.93
CCN(C(=O)NC)C1c2cc(C#N)ccc2OC(C)(C)C1O (stereo not drawn) | 1.33
Cc1ccc2c(OCCN3CCC(Cc4ccc5c(c4)NC(=O)CO5)CC3)cc(F)cc2n1 | 2.13
O=C(Nc1cccc(Cl)c1Cl)Nc1ccnc2ccccc12 | 7.42
COc1ccc(CNCc2cccc(-c3ccc(-c4nc5cc(C(F)(F)F)ccc5[nH]4)cc3)c2)cc1 | 6.65
CCCc1c(C(=O)Nc2ccc3c(c2)CCN(C2CCC2)CC3)cnn1-c1ccc(Cl)cc1 | 4.4
